Where two headings read alike, the source gives them in different places. Among all 13,000 compounds or so, about 3,200 (25%) showed an effect of 50% or more. The list shows a part of the results.
System: P. falciparum stage V gametocytes
Design: BacTiter-Glo ATP luminescence viability of purified stage V gametocytes in 384-well plates, per cent inhibition versus DMSO
Settings: 48 h, 5 µM, inhibitor

Structure (SMILES) | % Inhibition [%] | % Inhibition (% Inhibition) [%]
O=C(Nc1cccc(CN2CCCN(CC3CCCCC3)CC2)c1)c1cc2ccccc2s1 [TCMDC-141863] | -96.88 | 
Cc1cc(N2CCCC2)nc(/N=C(\N)Nc2cccc(C(F)(F)F)c2)n1 [TCMDC-138509] | 20.83 | 
Cc1cc2nc(-c3cc(-c4cccc(NS(C)(=O)=O)c4)cnc3N)[nH]c2cc1C [TCMDC-133558] | -28.88 | 
CN1CCC(NCc2cccc(-c3cccc(S(=O)(=O)NCc4ccccc4)c3)c2)CC1 [TCMDC-132377] | 104 | 
O=C(Nc1ccccc1OC(F)(F)F)NC1CCC(CN2CCC(c3c[nH]c4ccccc34)CC2)CC1 (stereo not shown) [TCMDC-140203] |  | -4.21
Nc1c(Cl)cc(C(O)CNCCCCCOCCc2ccccc2)cc1C(F)(F)F (stereo not drawn) [TCMDC-132081] | 12.69 | 
O=C(Nc1cccc(-c2ccc(-c3nc4ccccc4[nH]3)cc2)c1)Nc1ccc2c(c1)OCO2 [TCMDC-133164] | -3.868 | 
COc1cc(CS(C)(=O)=O)ccc1Nc1nccc(-c2c(-c3cccc(NC(=O)c4c(F)cccc4F)c3)nn3ccccc23)n1 [TCMDC-135792] | -6.854 | 
COc1ccc(CNC(=O)c2cnc3cc(-c4c(C)noc4C)ccc3c2Nc2ccccc2C(C)(C)C)cc1.Cl [TCMDC-136367] | -23.94 | 
Cc1cc2c(cc1C(F)(F)F)N(C(=O)Nc1cccc(C(=O)NC3CCN(Cc4ccccc4)CC3)c1)CC2 [TCMDC-139972] | -14.42 | 
Clc1ccccc1CCNCC1CCN(CC2CCCCC2)CC1 [TCMDC-141344] | 100.3 | 
Cc1cnc(N2CCN(CCCN3CCCC3)CC2)nc1Oc1ccc(-n2ccnc2)cc1 [TCMDC-132207] | 28.92 | 
O=C(/C=C/c1ccc(Cl)c(Cl)c1)NCCCCCN1CC[C@H](NC(=O)/C=C/c2ccccc2)C1 [TCMDC-139561] | -7.699 | 
CCCCCCn1ccc2c3c(N)nc(N)nc3ccc21 [TCMDC-137994] | 106.4 | 
O=C(Nc1cc(C(F)(F)F)cc(C(F)(F)F)c1)NC1CCC(CN2CCC(c3c[nH]c4ccccc34)CC2)CC1 (stereo not shown) [TCMDC-140180] |  | 75.46
CCC[C@@H]([C@@H](CC(C)C)C(=O)N[C@@H](CCCCNC(=O)c1cccc(OC)c1)C(=O)Nc1nccs1)N(O)C=O [TCMDC-137305] | 57.38 | 
CC(C)COc1ccc(Cl)cc1Cc1ccc(-c2nc3ccc(N4CCN(C)CC4)cc3[nH]2)o1 [TCMDC-136709] | 31.86 | 
CCN(CCCN1CCCCC1)c1cc(C)nc(Nc2cccc(OC(F)(F)F)c2)n1 [TCMDC-132429] | -20.04 | 
CCC(C)NC(=O)Nc1ccc(-c2cccc(-c3nc4ccc(C(F)(F)F)cc4[nH]3)c2)cc1 (stereo not shown) [TCMDC-133240] | 1.328 | 
Cc1cccc2nc(-c3ccc(-c4cccc(NC(=O)Nc5ccc(Cl)cc5)c4)s3)[nH]c12 [TCMDC-133175] | 74.56 | 
COc1ccccc1C1CC(c2ccccc2)=NN1C(=O)c1ccccc1 (stereo not drawn) [TCMDC-123702] | 28.29 | 

Structure (SMILES) | % Inhibition [%] | % Inhibition (% Inhibition) [%]
O=C(Nc1cccc(CN2CCCN(Cc3cccc(Cl)c3)CC2)c1)c1ccc(Cl)c(Cl)c1 [TCMDC-141822] | 77.55 | 
O=C(/C=C/c1ccc(Cl)c(Cl)c1)NCCCCCN1CCCN(C(=S)Nc2ccc(Cl)cc2)CC1 [TCMDC-135893] | 2.458 | 
O=C(Nc1ccccc1Cl)NC1CCC(CN2CCC(c3c[nH]c4ccccc34)CC2)CC1 (stereo not shown) [TCMDC-140176] |  | -4.106
COc1cc2c(cc1NS(=O)(=O)c1ccc(OCc3ccc(Br)cc3)cc1)CCN(C1CCC1)CC2 [TCMDC-136020] | 14.15 | 
CN(CCC(O)c1ccc(Cl)c(Cl)c1)CC1CC1C(=O)c1ccccc1 (stereo not shown) [TCMDC-136791] | 31.08 | 
CCC(ON1C(N)=NC(N)=NC1(C)C)c1ccc(Cl)cc1 (stereo not shown) [TCMDC-131709] | 18.34 | 
O=C(Nc1ccccc1Cl)NC1CCC(CN2CCC(c3c[nH]c4ccccc34)CC2)CC1 (stereo not shown) [TCMDC-140196] |  | 17.3
FC(F)(F)c1ccc(NC(=S)NC2CCC(CN3CCC(c4c[nH]c5ccccc45)CC3)CC2)cc1 (stereo not shown) [TCMDC-140198] |  | 109.8
COc1ccc2nccc([C@@H](O)CN3CCC(NCc4ccc5c(c4)N(C)C(=O)CO5)CC3)c2c1 [TCMDC-141093] | -7.365 | 
CCC1N=C(N)N=C(N)N1OCc1cccc2ccccc12 (stereo not shown) [TCMDC-131592] | 22.21 | 
CCc1c(C(=O)NC2CCC(N3CCC(c4ccccc4C)CC3)CC2)[nH]c2ccc(OC)cc12 (stereo not drawn) [TCMDC-133531] | -38.07 | 
Oc1c(C(Nc2ccccn2)c2ccco2)cc(Cl)c2cccnc12 (stereo not shown) [TCMDC-125324] | 60.61 | 
Cc1ccc2nc(-c3ccc(C=CC(=O)NC4CCN(Cc5ccccc5)CC4)cc3)[nH]c2c1 [TCMDC-140401] | 2.225 | 
FC(F)(F)c1ccc(NC(=S)NC2CCC(CN3CCC(c4c[nH]c5ccccc45)CC3)CC2)cc1 (stereo not shown) [TCMDC-140178] |  | 78.37
COc1ccc2[nH]cc(C3CCN(CCC4CCN(C(=O)/C=C/c5ccc(Cl)c(Cl)c5)CC4)CC3)c2c1 [TCMDC-139658] | -35.62 | 
Cc1nnsc1C(=O)Nc1cccc(-c2ccc(-c3nc4ccccc4[nH]3)cc2)c1 [TCMDC-137083] | 11.59 | 
O=C(Nc1ccccc1OC(F)(F)F)NC1CCC(CN2CCC(c3c[nH]c4ccccc34)CC2)CC1 (stereo not shown) [TCMDC-140185] |  | -31.33
Fc1ccc2nc(-c3ccc(-c4cccc(CN5CCC(CCN6CCCCC6)CC5)c4)cc3)[nH]c2c1 [TCMDC-133933] | 114 | 
Cc1cccc2c3c([nH]c12)C1(CCN(CCc2ccccc2)CC1)NC(C(=O)NCc1ccccc1)C3 (stereo not shown) [TCMDC-141245] | -39.36 | 
CC[C@@H]([C@@H](CC(C)C)C(=O)N[C@@H](CCCCNC(=O)OCc1ccccc1)C(=O)Nc1ccccn1)N(O)C=O [TCMDC-137163] | 20.28 | 
Cc1nc2ccccc2n1C1CC2CCC(C1)N2CCCC1(c2ccccc2)CCN(C(=O)OCc2ccccc2)CC1 (stereo not shown) [TCMDC-138708] | 52.65 | 

Structure (SMILES) | % Inhibition [%] | % Inhibition (% Inhibition) [%]
CCCCNC(=O)C(C)NC(=O)c1ccc(O)c(-c2ccc(Cl)c(Cl)c2)c1 (stereo not drawn) [TCMDC-140838] | 12 | 
CC(C)CCNC(=O)c1cc(C(=O)c2cc(F)ccc2O)cn(CCC(C)C)c1=O [TCMDC-124499] | 0.8137 | 
O=C(Nc1ccc2nc3n(c(=O)c2c1)CCCCC3)C(=O)N1CCC(Cc2ccccc2)CC1 [TCMDC-125294] | -23.73 | 
O=C(Nc1cc(C(F)(F)F)cc(C(F)(F)F)c1)NC1CCC(CN2CCC(c3c[nH]c4ccccc34)CC2)CC1 (stereo not shown) [TCMDC-140199] |  | -51.42
CCOC(=O)C1=C(C)N=c2sc(=Cc3cc(Cl)ccc3O)c(=O)n2C1c1ccc2c(c1)OCO2 (stereo not drawn) [TCMDC-124113] | 66.04 | 
CC1N=C(N)N=C(N)N1OCc1cccc2ccccc12 (stereo not shown) [TCMDC-131595] | 37.89 | 
COc1cccc(C=CC(=O)N(CCN)Cc2ccccc2)c1 [TCMDC-137725] | -7.766 | 
Cc1c(S(=O)(=O)Nc2cccc(CCN3CCCCC3CCN3CCCC3)c2)sc2ccc(Cl)cc12 (stereo not shown) [TCMDC-134097] | 7.809 | 
O=C(N[C@H]1CCN(Cc2ccc(OC3CCN(Cc4ccccc4)CC3)cc2)C1)c1ccc(Cl)c(Cl)c1 [TCMDC-140265] | 57.35 | 
COc1ccc(C(=O)C2CC2CN(C)CCC(O)c2ccc(Cl)c(Cl)c2)cc1 (stereo not shown) [TCMDC-136792] | -25.71 | 
COc1ccc(O)c(Cc2cnc3nc(N)[nH]c(=O)c3c2C)c1 [TCMDC-137766] | -34.15 | 
CN1CCN(c2ccc3nc(-c4ccc(Cc5cc(Cl)ccc5OCc5ccccc5)o4)[nH]c3c2)CC1 [TCMDC-136708] | -32.6 | 
CC1(CCCCN2CC=C(c3c[nH]c4ccccc34)CC2)C(=O)Nc2ccccc21 (stereo not shown) [TCMDC-140717] | -30.41 | 
C=CCN(c1nc(NC)nc(NCc2c(OC)cccc2OC)n1)C1CCCC1 [TCMDC-134844] | -44.26 | 
CCc1cn2c3c(cc(C(=O)N[C@@H](Cc4ccccc4)[C@H](O)CNCc4ccccc4C)cc13)N(C)S(=O)(=O)CC2 [TCMDC-135922] | -22.32 | 
CCc1ccc(NC(=O)c2cccc(CN3CCCN(Cc4ccc(OC)cc4)CC3)c2)cc1 [TCMDC-135990] | -23.52 | 
Cc1cccc2nc(-c3ccc(-c4cccc(CNCCN5CCNCC5)c4)cc3)[nH]c12 [TCMDC-132867] | 101.3 | 
c1ccc(COc2ccc(Nc3ncnc4cnc(-c5ccc(CNc6cccnc6)o5)cc34)cc2)cc1 [TCMDC-137776] | 19.44 | 
CC(=O)N(Cc1ccc(-c2ccc(CNCCc3ccccc3)cc2)cc1)C1CCN(Cc2ccccc2)CC1 [TCMDC-140530] | 41.5 | 
